Source: PubChem BioAssay
CF NFkB block – inhibitors of PAF-induced NF-kB signaling, primary screen, cell-based, GFP fluorescence, uHTS. AID 588850, 2011. KKLEB NF-kB-GFP reporter, GFP fluorescence overnight. inhibition, % at 5 µM. 360,000 tested, 0.86% active;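 active = at least 50% inhibition at 5 µM, scaled per plate between neutral and stimulator controls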;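 also: PAF is a Pseudomonas aeruginosa culture filtrate used as stimulus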
LGR2 inh – inhibitors of bursicon-induced LGR2 CRE-luciferase signal, primary screen, cell-based, HEK293, CRE-luciferase reporter, bursicon stimulation | AID 720647, 2013 | 380,000 tested, 0.35% active | bursicon-stimulated, 4 h | Drosophila bursicon receptor LGR2 (rickets) | inhibition, % at 9.99 µM;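 active = drop in luminescence signal, shown as inhibition above about 50% in the replicate tests, limit read from the data, passing the limit was not always enough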;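 also: agonist challenge used bursicon conditioned medium at about half maximal strength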
HSP90 refold inh – HSP90 inhibitors, primary screen, cell lysate, luminescence; inhibition, % at 5.6 µM; Rabbit reticulocyte lysate, luciferase refolding luminescence, 3 h; 290,000 tested, 0.91% active;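 active = inhibition above the screen-wide mean plus 3 SD, computed separately per campaign, cut at about 16% in these data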;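 also: inhibitors lower the luminescence because luciferase stays unfolded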
Peg3 prom inh – Peg3 promoter-driven luciferase inhibitors, primary screen, cell-based, HeLa, luciferase luminescence. HeLa PEG-Prom luciferase reporter, overnight. inhibition, % at 20 µM. 360,000 tested, 1.7% active;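 active = inhibition of at least 50% at 20 µM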
Mdm2-MdmX inh – inhibitors of human Mdm2-MdmX association, primary screen, cell-based, luminescence, split luciferase, SaOS-2, uHTS. SaOS-2 split-luciferase Mdm2/MdmX complementation. inhibition, % at 8 µM. 330,000 tested, 3% active;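 active = inhibition of at least 50% at 8 µM in the primary screen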
Target sequence (O15151 whole entry, looked up): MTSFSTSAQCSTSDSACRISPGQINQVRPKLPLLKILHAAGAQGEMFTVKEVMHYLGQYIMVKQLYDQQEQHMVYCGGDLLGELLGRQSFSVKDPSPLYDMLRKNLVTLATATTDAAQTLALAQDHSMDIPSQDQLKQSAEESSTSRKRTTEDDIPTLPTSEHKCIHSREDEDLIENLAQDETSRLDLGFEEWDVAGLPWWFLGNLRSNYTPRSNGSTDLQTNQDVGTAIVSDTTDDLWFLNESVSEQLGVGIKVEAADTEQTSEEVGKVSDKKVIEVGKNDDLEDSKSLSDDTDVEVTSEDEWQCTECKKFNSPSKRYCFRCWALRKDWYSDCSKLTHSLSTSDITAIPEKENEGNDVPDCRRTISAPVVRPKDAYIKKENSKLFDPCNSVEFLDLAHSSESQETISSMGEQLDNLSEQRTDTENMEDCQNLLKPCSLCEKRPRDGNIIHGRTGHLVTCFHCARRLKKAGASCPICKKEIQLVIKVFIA
Target sequence (Q00987 whole entry, looked up): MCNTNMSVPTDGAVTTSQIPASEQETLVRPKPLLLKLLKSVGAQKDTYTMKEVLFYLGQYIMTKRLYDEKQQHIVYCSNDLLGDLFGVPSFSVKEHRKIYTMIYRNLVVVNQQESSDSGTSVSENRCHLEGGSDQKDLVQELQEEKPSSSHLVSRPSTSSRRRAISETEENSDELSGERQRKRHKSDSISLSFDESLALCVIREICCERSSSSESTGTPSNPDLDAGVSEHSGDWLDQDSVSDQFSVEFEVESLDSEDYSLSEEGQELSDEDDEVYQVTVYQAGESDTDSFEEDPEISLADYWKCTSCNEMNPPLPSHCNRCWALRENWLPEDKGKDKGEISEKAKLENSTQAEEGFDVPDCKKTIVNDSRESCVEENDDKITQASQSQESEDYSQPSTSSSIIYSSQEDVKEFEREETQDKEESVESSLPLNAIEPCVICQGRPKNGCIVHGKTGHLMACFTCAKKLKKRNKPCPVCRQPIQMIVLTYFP
KKLEB tox – cytotoxicity in KKLEB CF airway cells, primary screen, cytotoxicity control for CF NF-kB inhibitor project, cell-based, uHTS, fluorescence assay plates | activity change (cytotoxicity), % at 5 µM | 360,000 tested, 0.36% active | AID 602141, 2011 | KKLEB CF airway cells viability, ATPlite luminescence, overnight; active compounds read low; cells stimulated with P. aeruginosa culture filtrate;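 active = corrected activity change at or below -50% at 5 µM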
Of the large screens only hits and unclear results are named; the others gave an inactive call; ! = not confirmed by another sample. Most compounds without a hit are left out; they make up all but 3.6% or so of the library.

N=C1/C(=C\c2ccc(-c3ccc(C(=O)O)cc3)o2)C(=O)N=C2SC=C(c3ccccc3)N12	CF NFkB block 72 (no result: Mdm2-MdmX inh)
Cc1cc(N2CCCC2)c(F)cc1/C=C\[N+](=O)[O-]	Peg3 prom inh 79 (no result: Mdm2-MdmX inh)
C[C@H]1CN([C@@H](C)CO)C(=O)c2cc(NS(C)(=O)=O)ccc2O[C@@H]1CN(C)Cc1ccc(Oc2ccccc2)cc1	none (no result: CF NFkB block, HSP90 refold inh, Peg3 prom inh, Mdm2-MdmX inh, KKLEB tox)
Cc1cc(-c2cccnc2)c(C#N)c(SCc2cccc(F)c2)n1	CF NFkB block 54, KKLEB tox -62
C/C(=N\Nc1ccc(C(=O)c2c(C)cc3ccccn23)cc1[N+](=O)[O-])c1ccc(O)cc1	CF NFkB block 69, KKLEB tox -62
CCC(C)n1c(C)nc2c(c1=O)c1nc3ccccc3nc1n2CCC1=CCCCC1 (configuration not stated)	Peg3 prom inh 77 (no result: LGR2 inh)
COc1ccccc1-c1nnc(SC(C(=O)c2c[nH]c3ccccc23)c2ccccc2)n1C (configuration not stated)	Peg3 prom inh 54
O=C(O)c1cccc(NC(=O)c2ccc3c(c2)C(=O)N(CC2CCCO2)C3=O)c1 (configuration not stated)	HSP90 refold inh 17 (no result: LGR2 inh)
O=C(C1CC1)N1C[C@@H]2N[C@H](C1)C2c1ccc(-c2ccccc2F)cc1 (some centres not stated)	LGR2 inh 88! (no result: CF NFkB block, HSP90 refold inh, Peg3 prom inh, Mdm2-MdmX inh, KKLEB tox)
CO[C@H]1CN(C)C(=O)c2cc(NC(=O)C3CCC3)ccc2OC[C@H](C)N(CC2CCCCC2)C[C@H]1C	none (no result: CF NFkB block, HSP90 refold inh, Peg3 prom inh, Mdm2-MdmX inh, KKLEB tox)
COC(=O)c1cc(S(=O)(=O)N2CCOCC2)c(Cl)cc1N1CCOCC1	none (no result: LGR2 inh)
COc1ccc(NC(=O)Nc2ccc3c(c2)C(=O)N([C@H](C)CO)C[C@@H](C)[C@@H](CN(C)C(=O)CCC(F)(F)F)OCCCC[C@H](C)O3)cc1	none (no result: CF NFkB block, HSP90 refold inh, Peg3 prom inh, Mdm2-MdmX inh, KKLEB tox)
CC(C)(C)NC(=O)c1cccc(NC(=O)c2ccc3c(c2)C(=O)N(C(C)(C)C)C3=O)c1	LGR2 inh 83
CC12CCC(=O)C=C1C(F)CC1C2C(O)CC2(C)C1CCC2(O)C(=O)CO (configuration not stated)	CF NFkB block 76 (no result: HSP90 refold inh, Mdm2-MdmX inh)
CC(=O)OC1COC(OC2C(O)C(C)OC(OC3C(OC4CCC5(C)C(CCC6(C)C5CC=C5C7CC(C)(C)CCC7(C(=O)O)CCC56C)C4(C)CO)OCC(O)C3O)C2O)C(O)C1OC(C)=O (configuration not stated)	none (no result: CF NFkB block, LGR2 inh, Peg3 prom inh, KKLEB tox)
C[C@@H]1CCCCO[C@H](CN(C)S(=O)(=O)c2ccc(F)cc2)[C@@H](C)CN([C@@H](C)CO)C(=O)c2cc(NS(=O)(=O)c3ccc(Cl)cc3)ccc2O1	none (no result: CF NFkB block, HSP90 refold inh, Peg3 prom inh, Mdm2-MdmX inh, KKLEB tox)
Cc1noc(C)c1NC(=O)Nc1ccc2c(c1)C(=O)N([C@H](C)CO)C[C@H](C)[C@H](CN(C)Cc1ccc(Cl)c(Cl)c1)OCCCC[C@@H](C)O2	none (no result: CF NFkB block, HSP90 refold inh, Peg3 prom inh, Mdm2-MdmX inh, KKLEB tox)
N#CC1=C(N)NC(=S)C(C(N)=O)C1c1ccc(Cl)cc1Cl (configuration not stated)	LGR2 inh 69
Cc1cc(=O)[nH]c(NCc2ccccc2)n1	HSP90 refold inh 16
CC(=O)N1CC2(C1)[C@H](c1ccc(-c3ccc(C#N)cc3)cc1)[C@H](CO)N2C(C)=O	none (no result: CF NFkB block, HSP90 refold inh, Peg3 prom inh, Mdm2-MdmX inh, KKLEB tox)
CC(C)OC(=O)CNc1n[nH]c(=S)[nH]c1=O	HSP90 refold inh 17 (no result: Mdm2-MdmX inh)
O=C(CSc1ccc(Cl)cc1)Nc1cccc(-c2nc3ccccc3[nH]2)c1	Peg3 prom inh 51
COc1cc(C2c3cc4c(cc3OC(NNC(N)=O)C2C)OCO4)cc(OC)c1OC (configuration not stated)	CF NFkB block 51 (no result: HSP90 refold inh, Mdm2-MdmX inh)
CNC[C@H]1Oc2cc(-c3cncnc3)ccc2S(=O)(=O)N([C@@H](C)CO)C[C@H]1C	none (no result: CF NFkB block, HSP90 refold inh, Peg3 prom inh, Mdm2-MdmX inh, KKLEB tox)
CCn1c2ccccc2nc2cc3c(cc21)c(Cl)c(=O)c1ccccc13	CF NFkB block 81, Peg3 prom inh 62 (no result: HSP90 refold inh, Mdm2-MdmX inh)
CC(C)n1cnc2c(Nc3ccc(F)c(Cl)c3)nc(NCCO)nc21	none (no result: LGR2 inh)
O=C(OCc1cc(=O)oc2cc(O)ccc12)c1cc(S(=O)(=O)N2CCOCC2)ccc1F	none (no result: HSP90 refold inh)
CCCNC(=O)C[C@H]1C[C@@H]2c3cc(NS(=O)(=O)c4cccc(OC)c4)ccc3O[C@@H]2[C@H](CO)O1	none (no result: CF NFkB block, HSP90 refold inh, Peg3 prom inh, Mdm2-MdmX inh, KKLEB tox)
CCN(C[C@H]1N[C@@](Cc2ccccc2)(C(=O)OC)[C@H]2C(=O)N(Cc3ccccc3)C(=O)[C@@H]12)C(=O)Nc1ccc(F)cc1	none (no result: HSP90 refold inh)
COc1cc(NC(=O)c2ccc(F)cc2)c(OC)cc1Cl	none (no result: LGR2 inh)
COC1=C(C)C(=O)C2=C(C1=O)C1C3CC4=C(C(=O)C(OC)=C(C)C4=O)C(CNC(=O)C(C)=O)N3C(C#N)C(C2)N1C (configuration not stated)	CF NFkB block 81, LGR2 inh 97, Peg3 prom inh 101 (no result: HSP90 refold inh, Mdm2-MdmX inh)
COc1ccc(-c2noc(CCC(=O)NCCCN3CCC(Cc4ccccc4)CC3)n2)cc1	none (no result: LGR2 inh)
O=S(=O)(CC(CN1CCCCC1)N1CCCCC1)c1ccc2ccccc2c1 (configuration not stated)	CF NFkB block 97, LGR2 inh 50, Peg3 prom inh 109, KKLEB tox -59 (no result: Mdm2-MdmX inh)
C[C@H](CO)N1C[C@H](C)[C@@H](CN(C)Cc2cncnc2)Oc2cc(C3=CCCC3)ccc2S1(=O)=O	none (no result: CF NFkB block, HSP90 refold inh, Peg3 prom inh, Mdm2-MdmX inh, KKLEB tox)
O=C(NNC(=S)NC(=O)c1sc2ccccc2c1Cl)c1ccc(Cl)cc1	CF NFkB block 76, KKLEB tox -65
C=C1C(=O)OC2C=C(CO)C3OC3C3OC3(C)CC(OC(=O)/C(=C/C)COC(C)=O)C12 (configuration not stated)	CF NFkB block 82, Peg3 prom inh 106, KKLEB tox -92 (no result: HSP90 refold inh, Mdm2-MdmX inh)
Cc1ccc(S(=O)(=O)N(C)C)cc1NC(=O)COc1ccccc1C(=O)Nc1ccccc1	Peg3 prom inh 60 (no result: HSP90 refold inh)
Cc1cccc(NC(=O)c2cc3c(=O)n4ccccc4nc3n(CC(C)C)c2=N)c1	Peg3 prom inh 54
COc1ccc(CNCC(O)(c2ccccc2)c2ccc(F)cc2)cc1 (configuration not stated)	none
O=C1c2cccc(OCC(=O)N3CCCc4ccccc43)c2CCN1Cc1ccc(Br)cc1	Peg3 prom inh 58
CCSC1(SCC)N=C(N)C2(C#N)C(c3ccccc3)NC3=C(CCC3)C12C#N (configuration not stated)	none (no result: LGR2 inh)
COc1ccc(S(=O)(=O)Nc2cc(SCC(=O)O)c(O)c3ccccc23)cc1	CF NFkB block 78
COc1cccc(-n2nc(C(N)=O)c(O)cc2=O)c1	none
COc1cc(NC(=O)C2=C(N3CCOCC3)/C(=C\c3ccc(Cl)cc3Cl)CC2)cc(OC)c1OC	KKLEB tox -65
CCCCCCCCCCCCCCC[C@@H](O)[C@@H](N)CO	Peg3 prom inh 51 (no result: LGR2 inh, HSP90 refold inh, Mdm2-MdmX inh)
COc1cc(-c2c(C#N)c(N)nc3c2c(C)nn3-c2ccc(C)c(C)c2)cc(OC)c1OC	none (no result: LGR2 inh)
C[C@H](CO)N1C[C@H](C)[C@@H](CN(C)C(=O)C2CCC2)Oc2cc(C#C[C@@H](C)O)ccc2S1(=O)=O	none (no result: CF NFkB block, HSP90 refold inh, Peg3 prom inh, Mdm2-MdmX inh, KKLEB tox)
NCC(O)COCCC12CC3CC(CC(C3)C1)C2 (configuration not stated)	none (no result: LGR2 inh)
